In PubChem BioAssay (EPA / NIEHS):
Activity calls are given as the source filed them. The calls were made as follows: active = hit-call score of the fitted dose curve at least 0.9, where 1 is the maximum; inactive = score below 0.9.

Assays:
Details in all cases: mRNA level, 48 h; actives raise or lower the signal
[1] = read-out: growth arrest and DNA damage 45 (GADD45G), GADD45G (gene 10912); test: LTEA_HepaRG_GADD45G: Life Technologies and Expression Analysis (LTEA) Assay for growth arrest and DNA damage 45 (GADD45G) using HepaRG (AID 2283499)
Procedure, shortened: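 HepaRG, 48 h exposure, top 100 uM, half-log 8-point series, 0.5% DMSO vehicle, duplicates. Readout: GADD45G transcript by qRT-PCR (Fluidigm array), housekeeping-normalised (ACTB/GAPDH/POLR2A). Bidirectional curve fit vs DMSO baseline.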

[2] = read-out: Glutamate-cysteine ligase regulatory (GCLM), GCLM (gene 2730); test: LTEA_HepaRG_GCLM: Life Technologies and Expression Analysis (LTEA) Assay for Glutamate-cysteine ligase regulatory (GCLM) using HepaRG (AID 2283500)
Procedure, shortened: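 Endpoint is GCLM transcript level by qRT-PCR, normalized to three housekeeping genes, after 48 h chemical exposure of human HepaRG cells (0.5% DMSO vehicle, top 100 uM, half-log dilutions). Fitting was bidirectional relative to DMSO.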

[3] = read-out: Glutathione S-transferase M3 (GSTM3), GSTM3 (gene 2947); test: LTEA_HepaRG_GSTM3: Life Technologies and Expression Analysis (LTEA) Assay for Glutathione S-transferase M3 (GSTM3) using HepaRG (AID 2283501)
Procedure, shortened: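 qRT-PCR read-out of GSTM3 transcript, normalized to three housekeeping genes, from human HepaRG cells after 48 h chemical exposure. Eight-point half-log series, top 100 uM, 0.5% DMSO vehicle; gain or loss fitted relative to DMSO baseline.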

[4] = read-out: Heat shock 70 kDa protein 1 (HSPA1A), gene 3303; test: LTEA_HepaRG_HSPA1A: Life Technologies and Expression Analysis (LTEA) Assay for Heat shock 70 kDa protein 1 (HSPA1A) using HepaRG (AID 2283502)
Procedure, shortened: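 Cells were plated and cultured for 48 h, then switched to serum-free induction medium. Chemicals were added at eight half-log concentrations up to 100 uM for 48 h. RNA was then isolated and HSPA1A measured by qRT-PCR with bidirectional curve fitting against DMSO.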

[5] = read-out: 3-Hydroxy-3-Methylglutaryl-CoA Synthase 2 (HMGCS2), HMGCS2 (gene 3158); test: LTEA_HepaRG_HMGCS2: Life Technologies and Expression Analysis (LTEA) Assay for 3-Hydroxy-3-Methylglutaryl-CoA Synthase 2 (HMGCS2) using HepaRG (AID 2283504)
Procedure, shortened: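 qRT-PCR read-out of HMGCS2 transcript, normalised to three housekeeping genes, in HepaRG cells after 48 h chemical exposure. Eight-point curves from 100 uM, half-log dilutions, 0.5% DMSO vehicle; gain or loss fitted relative to DMSO baseline.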

HGF (gene 3082) = test: LTEA_HepaRG_HGF: Life Technologies and Expression Analysis (LTEA) Assay for Hepatocyte Growth Facto (HGF) using HepaRG (AID 2283505)
Procedure, shortened: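 HepaRG, 48 h dosing, 8-pt half-log series from 100 uM in 0.5% DMSO, duplicates. Readout: TaqMan qRT-PCR of HGF mRNA, housekeeping-normalized; bidirectional curve fit vs DMSO baseline.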

[6] = read-out: Insulin Like Growth Factor 1 (IGF1), IGF1 (gene 3479); test: LTEA_HepaRG_IGF1: Life Technologies and Expression Analysis (LTEA) Assay for Insulin Like Growth Factor 1 (IGF1) using HepaRG (AID 2283506)
Procedure, shortened: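 Cells are thawed, plated and cultured 48 h, then exposed in duplicate to chemical (highest 100 uM, half-log steps, 0.5% DMSO) for another 48 h. Total RNA is analysed by Fluidigm qRT-PCR for IGF1 expression relative to vehicle.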

[7] = read-out: Intercellular Adhesion Molecule 1 (ICAM1), ICAM1 (gene 3383); test: LTEA_HepaRG_ICAM1: Life Technologies and Expression Analysis (LTEA) Assay for Intercellular Adhesion Molecule 1 (ICAM1) using HepaRG (AID 2283507)
Procedure, shortened: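 HepaRG, 48 h exposure, 8-pt half-log series from 100 uM, 0.5% DMSO vehicle, duplicates. Readout: TaqMan qRT-PCR mRNA, housekeeping-normalized (ACTB/GAPDH/POLR2A). Bidirectional curve fit vs DMSO baseline.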

[8] = read-out: Insulin-like growth factor-binding protein 1 (IGFBP1), IGFBP1 (gene 3484); test: LTEA_HepaRG_IGFBP1: Life Technologies and Expression Analysis (LTEA) Assay for Insulin-like growth factor-binding protein 1 (IGFBP1) using HepaRG (AID 2283508)
Procedure, shortened: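 qRT-PCR mRNA read-out (TaqMan, Fluidigm array), normalised to three housekeeping genes; HepaRG cells, 48 h exposure, 8-pt half-log series from 100 uM, 0.5% DMSO vehicle; bidirectional curve fit vs DMSO baseline.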

[9] = read-out: Interleukin 6 (IL6), IL6 (gene 3569); test: LTEA_HepaRG_IL6: Life Technologies and Expression Analysis (LTEA) Assay for Interleukin 6 (IL6) using HepaRG (AID 2283509)
Procedure, shortened: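 qRT-PCR read-out of IL6 transcript, normalized to three housekeeping genes, after 48 h chemical exposure of HepaRG cells; 8-point half-log series, top 100 uM, 0.5% DMSO vehicle. Bidirectional curve fitting against DMSO baseline.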

[10] = read-out: Interleukin 6 Receptor (IL6R), IL6R (gene 3570); test: LTEA_HepaRG_IL6R: Life Technologies and Expression Analysis (LTEA) Assay for Interleukin 6 Receptor (IL6R) using HepaRG (AID 2283510);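 as to AC50: differentiated human HepaRG liver cells in serum-free induction medium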
Procedure, shortened: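 Cells were thawed, plated and cultured 48 h, then medium was changed to serum-free induction medium. Chemicals were added in duplicate (100 uM top, half-log steps, 0.5% DMSO) for 48 h. Lysates were analyzed by qRT-PCR for IL6R expression.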

[11] = read-out: Potassium channel subfamily K member 1 (KCNK1), KCNK1 (gene 3775); test: LTEA_HepaRG_KCNK1: Life Technologies and Expression Analysis (LTEA) Assay for Potassium channel subfamily K member 1 (KCNK1) using HepaRG (AID 2283511)
Procedure, shortened: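 HepaRG, 48 h exposure, 8-pt half-log series top 100 uM, 0.5% DMSO vehicle, duplicates. Readout: KCNK1 transcript by qRT-PCR (Fluidigm array), housekeeping-normalized; bidirectional curve fit relative to DMSO baseline.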

[12] = read-out: Keratin 19 (KRT19), KRT19 (gene 3880); test: LTEA_HepaRG_KRT19: Life Technologies and Expression Analysis (LTEA) Assay for Keratin 19 (KRT19) using HepaRG (AID 2283512)
Procedure, shortened: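 HepaRG, 48 h chemical exposure, 8-pt half-log CRC from 100 uM, 0.5% DMSO vehicle, duplicates. Readout: TaqMan qRT-PCR of KRT19 mRNA, housekeeping-normalized (ACTB/GAPDH/POLR2A). Bidirectional fit vs DMSO baseline.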

[13] = read-out: JUN Transcription Factor, JUN (gene 3725); test: LTEA_HepaRG_JUN: Life Technologies and Expression Analysis (LTEA) Assay for JUN Transcription Factor using HepaRG (AID 2283513)
Procedure, shortened: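 Read-out is JUN transcript level by TaqMan qRT-PCR, normalized to ACTB, GAPDH and POLR2A, after 48 h chemical treatment of HepaRG cells. Concentration-response spanned eight half-log points up to 100 uM in 0.5% DMSO.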

[14] = read-out: Lipase C (LIPC), LIPC (gene 3990); test: LTEA_HepaRG_LIPC: Life Technologies and Expression Analysis (LTEA) Assay for Lipase C (LIPC) using HepaRG (AID 2283514)
Procedure, shortened: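 HepaRG, 48 h exposure, 8-pt half-log series from 100 uM in 0.5% DMSO, duplicates. Readout: LIPC mRNA by Fluidigm qRT-PCR, housekeeping-normalized (ACTB/GAPDH/POLR2A). Gain or loss fitted bidirectionally against DMSO baseline.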

[15] = read-out: Lipoprotein lipase (LPL), LPL (gene 4023); test: LTEA_HepaRG_LPL: Life Technologies and Expression Analysis (LTEA) Assay for Lipoprotein lipase (LPL) using HepaRG (AID 2283515)
Procedure, shortened: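 HepaRG, 48 h exposure, 8-pt half-log dilutions from 100 uM, 0.5% DMSO vehicle, duplicates; qRT-PCR (Fluidigm array) of LPL mRNA vs housekeeping genes; bidirectional curve fit relative to DMSO baseline.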

[16] = read-out: MicroRNA 122 (MIR122), gene 406906; test: LTEA_HepaRG_MIR122: Life Technologies and Expression Analysis (LTEA) Assay for MicroRNA 122 (MIR122) using HepaRG (AID 2283516); also: the transcript read is the microRNA miR-122
Procedure, shortened: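 Human liver HepaRG cultures receive test chemicals for 48 h at eight half-log concentrations from 100 uM. Expression is quantified by qRT-PCR with ACTB/GAPDH/POLR2A normalization and fitted bidirectionally against 0.5% DMSO.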

[17] = read-out: matrix metalloproteinase-10 (MMP10), MMP10 (gene 4319); test: LTEA_HepaRG_MMP10: Life Technologies and Expression Analysis (LTEA) Assay for matrix metalloproteinase-10 (MMP10) using HepaRG (AID 2283517)
Procedure, shortened: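 Transcript levels come from Fluidigm qRT-PCR normalized to three housekeeping genes, with curves fitted bidirectionally against 0.5% DMSO. Human HepaRG cells were dosed for 48 hours at concentrations up to 100 uM.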

MYC, MYC (gene 4609) = test: LTEA_HepaRG_MYC: Life Technologies and Expression Analysis (LTEA) Assay for MYC using HepaRG (AID 2283518)
Procedure, shortened: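 qRT-PCR read-out of MYC transcript (Fluidigm TaqMan, housekeeping-normalized) after 48 h chemical exposure of HepaRG cells; eight concentrations, top 100 uM, half-log steps. Bidirectional curve fitting against 0.5% DMSO vehicle baseline.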

Measured: AC50

CCCc1cc(=O)[nH]c(=S)[nH]1
inactive: [1] | [2] | [3] | [4] | [5] | HGF (gene 3082) | [6] | [7] | [8] | [9] | [10] | [11] | [12] | [13] | [14] | [15] | [16] | [17] | MYC, MYC (gene 4609)

CC(=O)OCCOCCOCCOC(C)=O
inactive: [1] | [2] | [3] | [4] | [5] | HGF (gene 3082) | [6] | [7] | [8] | [9] | [10] | [11] | [12] | [13] | [14] | [15] | [16] | [17] | MYC, MYC (gene 4609)

O=c1[nH]cc(F)c(=O)[nH]1
active: [5] 51 µM | [10] 51 µM | [14] 80.6 µM | [15] 34.5 µM
inactive: [1] | [2] | [3] | [4] | HGF (gene 3082) | [6] | [7] | [8] | [9] | [11] | [12] | [13] | [16] | [17] | MYC, MYC (gene 4609)

CCCCOC(=O)CCCCCCCCC(=O)OCCCC
inactive: [1] | [2] | [3] | [4] | [5] | HGF (gene 3082) | [6] | [7] | [8] | [9] | [10] | [11] | [12] | [13] | [14] | [15] | [16] | [17] | MYC, MYC (gene 4609)

O=c1c(O)c(-c2ccc(O)c(O)c2)oc2cc(O)cc(O)c12
active: [14] 80.5 µM
inactive: [1] | [2] | [3] | [4] | [5] | HGF (gene 3082) | [7] | [8] | [9] | [10] | [12] | [13] | [15] | [16] | [17] | MYC, MYC (gene 4609)
